Shown are actives, neighbours in structure and some others; about 8% of the full set was active somewhere.
HT1080-NT tox: kills 2HG-producing HT-1080-NT fibrosarcoma cells | AID 686970 | Potency, µM (titrated, usually from 46.1 µM), without a hit: at the top dose activity, negative = less viability, actives largely listed as cytotoxic | HT-1080-NT fibrosarcoma viability, CellTiter-Glo ATP luminescence, 48 h | hit rate 1.6% among 360,000;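 further: NT is the 2HG producing partner of a matched IDH1 knockdown line; 0% = DMSO-treated cells and -100% = media-only wells without cells; nearly all actives have a fitted effect of over 55% in size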
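A 48-hour cytotoxicity screen used HT-1080-NT cells plated 2 hours before compound delivery. ATP-based CellTiter-Glo luminescence measured viability, normalized to DMSO and no-cell controls.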
HT1080 IDH1KD tx: HT-1080 IDH1 knockdown cell toxicity (counter line); AID 686971; hit rate 2% among 360,000; HT-1080 IDH1 knockdown viability, ATP luminescence, 48 h; Potency, µM (doses to about 46.1 µM), for inactives: at the highest dose activity, negative = toxicity, usual class: cytotoxic;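 further: 0% = DMSO wells and -100% = cell-free medium wells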
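Luminescent ATP read-out (CellTiter-Glo, 10 min at room temperature) after 48 h compound exposure at 37 °C gave viability of IDH1-knockdown HT-1080 cells. Activity was normalised to DMSO and cell-free wells, then fitted as concentration-response curves.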
KB-3-1 tox: KB-3-1 parental cell cytotoxicity; KB-3-1 viability, CellTiter-Glo ATP luminescence, 72 h; AID 1347075; Potency, µM (highest dose often 46.1 µM), usual class: cytotoxic; hit rate 1.4% among 400,000; further: on the % scale 0 is the no-effect control and ±100 the full control effect; nearly all actives have a fitted effect of over 60% in size
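72 h, 37 °C compound treatment of KB-3-1 parental cells; CellTiter-Glo added, 10 min, luminescence read. Data corrected against DMSO-only plates and normalized before curve fitting.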
MCF10A rerep: DNA re-replication induction in MCF 10a cells. MCF 10A DNA re-replication, Hoechst nuclear intensity, 48 h. Potency, µM (series often up to 46.1 µM), for the others: at the highest dose activity, positive = re-replication, most hits filed as activators. hit rate 2.9% among 350,000. AID 624296; further: % of control where 0% means no effect; nearly all actives have a fitted effect of over 50% in size
SW480 rereplic: inducers of DNA re-replication in SW480 colon cancer cells. SW480 DNA re-replication, Hoechst DNA content imaging, 48 h. hit rate 1.8% among 340,000. AID 624297. Potency, µM (series often up to 46.1 µM), for inactives: top-dose re-replication activation, actives largely listed as activators; further: % of control where 0% means no effect; nearly all actives have a fitted effect of over 55% in size
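Quantitative HTS format with DMSO vehicle controls; 48 hr drug incubation at 37 C, then 40 min Hoechst staining and scanning imager measurement at 405 nm excitation.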
KB-V1 MDR tox: KB-V1 MDR subline cytotoxicity. Potency, µM (top dose mostly 46.1 µM), most hits filed as cytotoxic. hit rate 3.4% among 400,000. KB-V1 MDR cells viability, CellTiter-Glo, 72 h; further: on the % scale 0 is the no-effect control and ±100 the full control effect; nearly all actives have a fitted effect of over 60% in size
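Drug-selected KB-V1 cells, grown in DMEM lacking phenol red with 10% FBS, receive compound titrations; after three days at 37 degrees C, surviving cell ATP is quantified by CellTiter-Glo luminescence and responses normalized and curve-fitted.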
Starred values were filed as active, the others as inactive. The call rests on the fitted dose curve; in most records, active means well fitted curve in the direction sought with a large enough effect; inconclusive means small, poorly fitted or top-dose-only effect, or another doubt; inactive means no such curve, though single readings can be large; an effect the other way counts as inactive or inconclusive. Potency means the concentration at half of the fitted maximal effect.

What do the screens show for `CCCCCCSc1cc(-c2nc3cnccn3c2NCCCC)ccc1OC`?
HT1080-NT tox: -10.8%; HT1080 IDH1KD tx: -7.5%; KB-3-1 tox: inactive; MCF10A rerep: 14.6µM*; SW480 rereplic: inconclusive; KB-V1 MDR tox: inactive

What do the screens show for `Cc1cc(-n2c(C)cc(C(=S)N3CCOCC3)c2C)ccc1Br`?
HT1080-NT tox: 6.8%; HT1080 IDH1KD tx: -2.1%; KB-3-1 tox: inconclusive; MCF10A rerep: inconclusive; SW480 rereplic: 0.6%; KB-V1 MDR tox: 8.2µM*

What do the screens show for `NC(=O)CSc1nc2cc([N+](=O)[O-])ccc2n1-c1cccc(C(F)(F)F)c1`?
HT1080-NT tox: 2.3%; HT1080 IDH1KD tx: 0.8%; KB-3-1 tox: inactive; MCF10A rerep: 3.8%; SW480 rereplic: -1.6%; KB-V1 MDR tox: 6.51µM*

Results for CC(C)(C)OC(=O)N1CCC(c2c(C(=O)NCc3ccco3)cnn2-c2ccccc2)CC1 ?
KB-3-1 tox: inactive; KB-V1 MDR tox: inactive

What do the screens show for `CCOC(=O)C1(C(=O)OCC)CCN(S(=O)(=O)c2ccccc2)CC1`?
HT1080-NT tox: 0.5%; HT1080 IDH1KD tx: 0.6%; KB-3-1 tox: inactive; MCF10A rerep: 2.0%; SW480 rereplic: -1.9%; KB-V1 MDR tox: inconclusive

Results for CCCn1c(=O)c2c(C(=O)OCC)cc(-c3ccco3)nc2n(CCC)c1=O ?
HT1080-NT tox: 3.2%; HT1080 IDH1KD tx: 2.6%; KB-3-1 tox: inactive; MCF10A rerep: 11.6µM*; SW480 rereplic: -7.7%; KB-V1 MDR tox: 18.4µM*

What do the screens show for `Nc1ccc2oc(-c3ccccc3Cl)cc(=O)c2c1O`?
HT1080-NT tox: 5.3%; HT1080 IDH1KD tx: 4.8%; KB-3-1 tox: 7.31µM*; MCF10A rerep: -11.2%; SW480 rereplic: -4.7%; KB-V1 MDR tox: inconclusive

How did Cc1cc2cc3c(cc2nc1SCC(=O)Nc1nc(C)c(C)s1)OCO3 do in these assays?
HT1080-NT tox: -28.3%; HT1080 IDH1KD tx: inconclusive; KB-3-1 tox: inconclusive; MCF10A rerep: 4.11µM*; SW480 rereplic: 3.9%; KB-V1 MDR tox: inactive

How did COc1ccc(C2C(C#N)=C(N)Oc3cc4c(cc32)OCO4)cc1 (stereo not drawn) do in these assays?
HT1080-NT tox: -21.4%; HT1080 IDH1KD tx: -23.4%; KB-3-1 tox: inactive; MCF10A rerep: 20.6µM*; SW480 rereplic: inconclusive; KB-V1 MDR tox: inactive

Results for CCCCNC(=S)NNC(=O)c1ccncc1 ?
HT1080-NT tox: 9.1%; HT1080 IDH1KD tx: 13.8%; KB-3-1 tox: inactive; MCF10A rerep: -20.2%; SW480 rereplic: -16.2%; KB-V1 MDR tox: inactive

What do the screens show for `Cc1cccc(C(=O)Oc2ccccc2/C=N/NC(=O)c2ccc(NC(=O)C(C)(C)C)cc2)c1`?
HT1080-NT tox: 0.2%; HT1080 IDH1KD tx: 3.7%; KB-3-1 tox: inactive; MCF10A rerep: 13.9%; SW480 rereplic: 2.0%; KB-V1 MDR tox: inconclusive

How did C=CCn1c(CCNC(=O)c2cccs2)nnc1SCC(=O)c1ccc(Br)cc1 do in these assays?
HT1080-NT tox: -20.0%; HT1080 IDH1KD tx: inconclusive; KB-3-1 tox: inactive; MCF10A rerep: 1.4%; SW480 rereplic: inconclusive; KB-V1 MDR tox: 20.6µM*

Results for CN1CCN(CC/C=C2/c3ccccc3Sc3ccc(S(=O)(=O)N(C)C)cc32)CC1 ?
HT1080-NT tox: 25.9µM*; HT1080 IDH1KD tx: inconclusive; KB-3-1 tox: inactive; MCF10A rerep: inconclusive; SW480 rereplic: inconclusive; KB-V1 MDR tox: inconclusive

Results for CCOc1ccc(N2CC(C(=O)Nc3cc(S(=O)(=O)N4CCCCC4)ccc3C)CC2=O)cc1 (stereo not drawn) ?
HT1080-NT tox: -0.4%; HT1080 IDH1KD tx: -2.4%; KB-3-1 tox: inactive; MCF10A rerep: 12.4%; SW480 rereplic: 6.2%; KB-V1 MDR tox: 18.4µM*

How did CCN(CC)CCCNC(=O)c1oc2ccc(S(=O)(=O)N3CC(C)CC(C)C3)cc2c1C (stereo not drawn) do in these assays?
HT1080-NT tox: inconclusive; HT1080 IDH1KD tx: 25.9µM*; KB-3-1 tox: inactive; MCF10A rerep: 35.9%; SW480 rereplic: inconclusive; KB-V1 MDR tox: inconclusive

How did CCCCCn1c(SCC(=O)OCC)nc2cc(C(=O)N3CCC(C(N)=O)CC3)ccc2c1=O do in these assays?
HT1080-NT tox: 8.5%; HT1080 IDH1KD tx: 11.2%; KB-3-1 tox: inactive; MCF10A rerep: -0.3%; SW480 rereplic: -1.4%; KB-V1 MDR tox: inactive

Results for COC(=O)c1c(NC(=O)c2ccccc2)sc2c1CC(C)(C)NC2(C)C ?
HT1080-NT tox: -3.1%; HT1080 IDH1KD tx: -0.2%; KB-3-1 tox: inactive; MCF10A rerep: 0.7%; SW480 rereplic: 0.2%; KB-V1 MDR tox: inactive

What do the screens show for `O=C(NCc1cccs1)c1ccc(CSc2nc3ccncc3n2Cc2ccccc2F)cc1`?
KB-3-1 tox: inactive; KB-V1 MDR tox: inactive

How did COc1ccc(NC(=O)CCOc2ccccc2F)cc1S(=O)(=O)N1CCCCC1 do in these assays?
HT1080-NT tox: -25.2%; HT1080 IDH1KD tx: -3.6%; KB-3-1 tox: inactive; MCF10A rerep: 24.9%; SW480 rereplic: -3.5%; KB-V1 MDR tox: inactive

How did Cc1cc(NC(=O)c2cccc(S(=O)(=O)N3c4ccccc4CC3C)c2)no1 (stereo not drawn) do in these assays?
HT1080-NT tox: inconclusive; HT1080 IDH1KD tx: inconclusive; KB-3-1 tox: inactive; MCF10A rerep: 14.1%; SW480 rereplic: inconclusive; KB-V1 MDR tox: inactive

Results for COc1cccc(C2=CC(c3ccc(N(C)C)cc3)n3nnnc3N2)c1 (stereo not drawn) ?
HT1080-NT tox: -16.1%; HT1080 IDH1KD tx: inconclusive; KB-3-1 tox: 18.4µM*; MCF10A rerep: 16.4µM*; SW480 rereplic: inconclusive; KB-V1 MDR tox: 13µM*

How did CCN(CC)S(=O)(=O)c1ccc(OC)c(NC(=O)CSc2cc(Cl)ccc2Cl)c1 do in these assays?
HT1080-NT tox: -8.5%; HT1080 IDH1KD tx: 3.0%; KB-3-1 tox: inactive; MCF10A rerep: 11.7%; SW480 rereplic: 0.8%; KB-V1 MDR tox: 13µM*

How did CCOC(=O)c1cn(Cc2cccc(Cl)c2)nn1 do in these assays?
HT1080-NT tox: 6.4%; HT1080 IDH1KD tx: 4.8%; KB-3-1 tox: inactive; MCF10A rerep: -0.8%; SW480 rereplic: -697.8%; KB-V1 MDR tox: inactive

What do the screens show for `COc1ccc(C(C)(O)c2nc(-c3cccc(C(=O)O)c3)cs2)cc1` (stereo not drawn)?
HT1080-NT tox: 6.7%; HT1080 IDH1KD tx: -1.2%; KB-3-1 tox: inactive; KB-V1 MDR tox: inactive

Results for Cc1cc(C)n(CCC(=O)N/N=C/c2ccccc2O)n1 ?
HT1080-NT tox: -19.9%; HT1080 IDH1KD tx: -23.9%; KB-3-1 tox: inconclusive; MCF10A rerep: 5.5%; SW480 rereplic: 29.7%; KB-V1 MDR tox: 8.2µM*

What do the screens show for `O=C(Nc1cccc(S(=O)(=O)NC2=NCCCCC2)c1)c1cc(-c2ccccc2Cl)nc2ccccc12`?
HT1080-NT tox: 7.8%; HT1080 IDH1KD tx: -14.9%; KB-3-1 tox: inactive; MCF10A rerep: inconclusive; SW480 rereplic: -3.7%; KB-V1 MDR tox: inactive

How did CC(=O)c1ccc(N2CCN(C(C)C(=O)NC3CCCc4ccccc43)CC2)cc1 (stereo not drawn) do in these assays?
HT1080-NT tox: -8.5%; HT1080 IDH1KD tx: 0.5%; KB-3-1 tox: 20.6µM*; MCF10A rerep: -0.8%; SW480 rereplic: -24.6%; KB-V1 MDR tox: 9.2µM*

How did CC1=CC(=O)N(c2cccc(C(F)(F)F)c2)C1c1ccc(Cl)cc1 (stereo not drawn) do in these assays?
HT1080-NT tox: -16.7%; HT1080 IDH1KD tx: -28.1%; KB-3-1 tox: inactive; MCF10A rerep: inconclusive; SW480 rereplic: 22.8%; KB-V1 MDR tox: 14.6µM*

Screening data deposited in PubChem by National Center for Advancing Translational Sciences (NCATS).
